{
  "source": "PubChem BioAssay (NCATS)",
  "note": "Results filed as inconclusive are left out. Active and inactive are the calls of the source. The call rests on the fitted dose curve; in most records, active means well fitted inhibition curve with a large enough effect; inconclusive means small, poorly fitted or top-dose-only effect, or effect the other way; inactive means flat fitted curve, though single readings scatter. Potency means the concentration at half of the fitted maximal effect.",
  "data": [
    {"test": "qHTS for Inhibitors of Plasmodium falciparum (GB4) proliferation (AID 504315); further: nearly all actives have a fitted effect of over 50% in size;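 on activity change, negative = inhibition: 0% = DMSO vehicle and -100% = 0.29 µM artemisinin control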", "details": "P. falciparum GB4 in erythrocytes, SYBR Green DNA, 72 h; series mostly up to 6.7 µM; activity change, negative = inhibition: at the top concentration", "how_it_was_run": "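Parasite growth measured as SYBR Green DNA fluorescence (ex 485, em 535 nm) after overnight lysis following 72 h culture at 37 °C, 0.3% parasitemia, 2.5% hematocrit. Values normalized against DMSO and 0.29 uM artemisinin controls, with plate-stack correction.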", "values": [
      {"smiles": "C=CCN1c2ccccc2[C@]23CCC(=O)N(CC(=O)OC)C2=NC(C(=O)OC)=C(C(=O)OC)[C@H]13", "activity change, negative = inhibition": "3.46% (inactive)"},
      {"smiles": "COc1ccc2c3c(c(=O)oc2c1)[C@H]1O[C@](CCCCN2C(=O)c4ccccc4C2=O)(Cc2cc(OC)c(OC)cc21)O3", "Potency": "2690 nM (active)"},
      {"smiles": "C[C@@H]1C=CCC(=O)N2[C@H](CC(=O)N[C@@H]1c1ccccc1)C[C@@H](C)[C@@H]2c1ccccc1", "activity change, negative = inhibition": "0.0875% (inactive)"},
      {"smiles": "C=CC[C@@H]1C=C[C@H](ON=C(C)CCN2CCCc3nc(C)c(C)cc32)[C@H](CO)O1", "Potency": "1900 nM (active)"},
      {"smiles": "COC(=O)CC1=CO[C@@H](O)[C@@H]2C(CO)=CC[C@@H]12", "activity change, negative = inhibition": "1.04% (inactive)"},
      {"smiles": "COC(=O)CC=C1c2ccccc2[C@@H](OC)[C@@H]1C", "Potency": "inactive"},
      {"smiles": "COC(=O)N[C@H](C(C(=O)OC)=C(C)NCc1ccccc1)c1ccco1", "activity change, negative = inhibition": "14.3% (inactive)"},
      {"smiles": "CC(=O)C1=C(C)N(Cc2ccccc2)C(=O)NC1CCc1ccccc1", "note": "(stereo not given)", "activity change, negative = inhibition": "-10.1% (inactive)"},
      {"smiles": "COC(=O)C1=C(C)N(CC2CC2)C(=O)NC1c1ccc(Br)cc1", "note": "(stereo not given)", "activity change, negative = inhibition": "-15.6% (inactive)"},
      {"smiles": "COc1ccc2c(c1)CO[C@H]([C@H](O)CO)[C@H]2C=CC#Cc1ccc(C(C)(C)C)cc1", "activity change, negative = inhibition": "-1.74% (inactive)"},
      {"smiles": "COC(=O)CCCC1=CC2=C(c3ccccc3)C(=O)C(C)(OC(=O)C3CCCC3)C(=O)C2=CN1c1ccc(OC)cc1", "note": "(stereo not given)", "Potency": "inactive"},
      {"smiles": "COc1ccc([C@]23Cc4ccccc4[C@H](O2)c2c(cc(-c4ccccc4)oc2=O)O3)cc1", "activity change, negative = inhibition": "-7.04% (inactive)"},
      {"smiles": "COC1=C[C@H](C(=O)N[C@H]2CCCC[C@H]2NC(C)=O)[C@H](C)[C@@H](c2ccccc2)CC1=O", "activity change, negative = inhibition": "-2.67% (inactive)"},
      {"smiles": "C[C@@H](ON=C1[C@H]2CCn3c(=O)n(-c4ccccc4)c(=O)n3[C@@H]2[C@H](O)[C@@H]2O[C@H]12)c1cn([C@@H]2COC[C@@H]2O)nn1", "activity change, negative = inhibition": "12.1% (inactive)"},
      {"smiles": "CCN1C(=NCc2cccc(C(F)(F)F)c2)NC(c2cccc(F)c2)C(C(=O)OC)=C1C", "note": "(stereo not given)", "Potency": "757 nM (active)"},
      {"smiles": "CCN1C(=NCCCOC(C)C)N[C@@H](CCc2ccccc2)[C@H](C(=O)NCCCOC(C)C)[C@H]1C", "activity change, negative = inhibition": "-8.89% (inactive)"},
      {"smiles": "COC(=O)C1=C(C(=O)OC)[C@@H]2N(C)c3ccc(OC)cc3[C@@]23C[C@@H](C(=O)OC)N(C(=O)NCCBr)C3=N1", "Potency": "2130 nM (active)"},
      {"smiles": "CCCCc1nc2c(c3c1C[C@H](C)OC3)CN(S(=O)(=O)c1ccccc1C(=O)OC)CC2", "Potency": "inactive"},
      {"smiles": "CC1(C)CC(=O)C2=C(C1)O[C@@]1(c3ccsc3)Cc3cc(C#N)ccc3[C@H]2O1", "activity change, negative = inhibition": "-1.88% (inactive)"},
      {"smiles": "COc1cccc([C@H]2Oc3ccc(OC)cc3C(=NO[C@H](C)CN3CCCc4nc(C)c(C)cc43)[C@H]2O)c1", "activity change, negative = inhibition": "-13.8% (inactive)"},
      {"smiles": "CC(CCC(=O)OC[C@H]1O[C@H](C#Cc2ccccc2)C=C[C@H]1Oc1ccc(C)cc1)=NO[C@H](C)c1cn([C@@H]2COC[C@@H]2O)nn1", "activity change, negative = inhibition": "-7.13% (inactive)"},
      {"smiles": "c1ccc(CCc2nc(-c3ccccc3)oc2NC2CCCCC2)cc1", "activity change, negative = inhibition": "-8.15% (inactive)"},
      {"smiles": "CC(C)=CCN1C(=O)[C@@]2(CC(C)=C[C@@H](COCc3ccccc3)O2)c2ccccc21", "activity change, negative = inhibition": "-9.53% (inactive)"},
      {"smiles": "COc1cccc(-c2coc3ccc(Br)cc3c2=O)c1", "activity change, negative = inhibition": "-6.63% (inactive)"},
      {"smiles": "Cc1c(O)c(=O)ccn1Cc1ccccc1", "activity change, negative = inhibition": "5.54% (inactive)"},
      {"smiles": "COC(=O)C(C(=O)OC)[C@@H]1O[C@@]23COC=C[C@]2(C)[C@@H]3c2ccccc21", "activity change, negative = inhibition": "0.149% (inactive)"},
      {"smiles": "CC(C)=CCCC(C)=CCN1C(=O)[C@]2(O[C@H](COc3ccccc3)CC3=CCCC32)c2c(Br)cccc21", "note": "(stereo not given in full)", "Potency": "1510 nM (active)"},
      {"smiles": "O=C1C2=C(C(=O)c3ccccc31)[C@H]1O[C@](c3ccsc3)(Cc3c1ccc1ccccc31)O2", "activity change, negative = inhibition": "-12.3% (inactive)"},
      {"smiles": "O=C1CCCC2=C1[C@H]1O[C@](c3ccsc3)(Cc3c1ccc1ccccc31)O2", "activity change, negative = inhibition": "-5.22% (inactive)"},
      {"smiles": "C[C@H]1CC[C@H]2C(=O)N[C@H](Cc3ccccc3)C(=O)N2[C@H]1c1ccccc1", "activity change, negative = inhibition": "-2.55% (inactive)"},
      {"smiles": "N#Cc1ccc2c(c1)C[C@]1(CCCCN3C(=O)c4ccccc4C3=O)Oc3cc(-c4ccccc4)oc(=O)c3[C@H]2O1", "activity change, negative = inhibition": "-9.39% (inactive)"},
      {"smiles": "COC(=O)N1C(c2ccccc2)=Cc2ccccc2C1C1(C(=O)OC)CCCC1=O", "note": "(stereo not given)", "Potency": "inactive"},
      {"smiles": "CCCNC(=O)OC[C@H]1O[C@H](CCON=C(C)CCC(=O)OC[C@H]2O[C@H](C#Cc3ccccc3)C=C[C@H]2Oc2ccc(C)cc2)C=C[C@H]1Oc1ccc(OC)cc1", "activity change, negative = inhibition": "0.355% (inactive)"},
      {"smiles": "CC(C)[C@@H](OCc1ccccc1)[C@H](C)CON=C1[C@H]2CCn3c(=O)n(-c4ccccc4)c(=O)n3[C@@H]2[C@H](O)[C@@H]2O[C@H]12", "activity change, negative = inhibition": "4.15% (inactive)"},
      {"smiles": "COC(=O)c1ccc(CN2C(=O)[C@]3(OCCC=C[C@@H]3C)c3cc(OC)ccc32)cc1", "activity change, negative = inhibition": "-3.05% (inactive)"}
    ]}
  ]
}
